Data taken from PubChem BioAssay (NCATS).
Inconclusive results are not listed. Unless noted, the call rests on the fitted dose curve; in most records, active means well fitted curve in either direction with a large enough effect (not every such curve was filed as active); inconclusive means small, poorly fitted or top-dose-only effect, or another doubt; inactive means flat fitted curve, though single readings scatter.

How the values were obtained:
[1] = AP1 Signaling Pathway (AID 357); details: ME-180 AP-1-bla reporter, EGF-induced, beta-lactamase ratio, 5 h; at 17.2 µM (top of the series) unless noted;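 further: ME-180 reporter cells stimulated with EGF at its EC50 level; on the % scale 0 is the no-effect control and ±100 the full control effect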
In short: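 Modulation of EGF-driven AP-1 transcription was assessed with a beta-lactamase reporter in ME-180 cells. Compound and EC50 EGF were co-incubated 5 hours at 37 °C before 2.5-hour CCF4 loading at room temperature and dual-emission reading.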

[2] = NFAT Signaling Pathway (AID 444); details: Jurkat NFAT-bla M1, carbachol, beta-lactamase ratio, 5 h; at 17.2 µM (top of the series) unless noted;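 further: carbachol stimulus at about its EC50 of 1 µM final; on the % scale 0 is the no-effect control and ±100 the full control effect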
In short: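 Jurkat cells carrying an NFAT-driven β-lactamase reporter and co-transfected muscarinic M1 receptor were treated with compound plus carbachol (1 uM final, an EC50 level) for 5 h at 37 °C. CCF4 loading followed for 1 h at RT; 460/530 nm ratio gave %activity.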

[3] = Stat Signaling Pathway (AID 446); details: ME-180 (cervical carcinoma) SIE beta-lactamase reporter, IL-6 stimulated, 5 h; at 17.2 µM (top of the series) unless noted;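 further: ME-180 cervical cancer cells given 40 pM IL-6 alongside compound; SIE-controlled beta-lactamase reporter measured as 460/530 nm FRET emission ratio; on the % scale 0 is the no-effect control and ±100 the full control effect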
In short: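 IL-6/STAT signaling read in ME-180 cells via an SIE beta-lactamase reporter. Stimulus was 40 pM IL-6 (its AC50) for 5 hrs, so both activation and inhibition register.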

[4] = target: Glucocorticoid receptor (Homo sapiens) (UniProt P04150); experiment: GR-GFP Redistribution (AID 450;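 active means compounds whose dose series gives a full or clear partial fitted curve of increased nuclear translocation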; further: potency means the concentration at half of the fitted maximal effect)
Sequence of Glucocorticoid receptor (Homo sapiens) (P04150 whole entry, looked up): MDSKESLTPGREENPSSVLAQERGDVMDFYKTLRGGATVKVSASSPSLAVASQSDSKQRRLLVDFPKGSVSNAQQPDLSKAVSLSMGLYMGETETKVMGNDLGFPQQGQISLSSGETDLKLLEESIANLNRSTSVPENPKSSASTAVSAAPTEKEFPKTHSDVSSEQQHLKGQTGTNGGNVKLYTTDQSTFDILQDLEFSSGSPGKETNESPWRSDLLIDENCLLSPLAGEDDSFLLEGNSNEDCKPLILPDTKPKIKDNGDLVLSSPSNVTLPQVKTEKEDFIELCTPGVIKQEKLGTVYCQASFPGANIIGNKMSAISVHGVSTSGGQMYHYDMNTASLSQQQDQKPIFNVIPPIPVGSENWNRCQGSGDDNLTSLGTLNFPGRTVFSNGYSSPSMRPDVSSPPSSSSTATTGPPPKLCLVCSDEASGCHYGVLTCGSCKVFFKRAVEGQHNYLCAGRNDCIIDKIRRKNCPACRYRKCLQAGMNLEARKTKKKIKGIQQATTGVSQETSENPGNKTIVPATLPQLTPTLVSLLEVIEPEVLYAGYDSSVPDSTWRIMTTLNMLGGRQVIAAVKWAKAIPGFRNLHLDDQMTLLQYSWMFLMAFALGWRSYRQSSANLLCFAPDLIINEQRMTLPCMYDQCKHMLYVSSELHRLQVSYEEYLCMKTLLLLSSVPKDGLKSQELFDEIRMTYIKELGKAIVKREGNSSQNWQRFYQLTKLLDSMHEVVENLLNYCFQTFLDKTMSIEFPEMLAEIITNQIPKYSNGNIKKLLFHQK

COc1ccc(N2C(=O)CN=C2Nc2nc(C)cc(C)n2)cc1
inactive: activity change, negative = inhibition [1] 8.39% | activity change, negative = inhibition [2] -10% | activity, negative = inhibition [3] 4.62% | Potency [4] > 20.6 µM

COC(=O)Cn1cc(C(=O)OC)cc(Br)c1=O
inactive: activity change, negative = inhibition [1] 8.29% | activity change, negative = inhibition [2] 0.926% | activity, negative = inhibition [3] -0.311% | Potency [4] > 20.6 µM

C=CCNc1nc(-c2cccc(OC)c2O)nc2ccccc12
inactive: activity change, negative = inhibition [1] 20.2% | activity change, negative = inhibition [2] 4.81% | activity, negative = inhibition [3] -11.9% | Potency [4] > 20.6 µM

CNC(=O)c1ncnnc1N(C)C(=O)NCc1ccccc1
inactive: activity change, negative = inhibition [1] -4.45% | activity change, negative = inhibition [2] 4.03% | activity, negative = inhibition [3] 0.797% | Potency [4] > 20.6 µM

CC(NC(=O)Nc1nnc(C(F)(F)F)s1)(C(F)(F)F)C(F)(F)F
inactive: activity change, negative = inhibition [1] -3.33% | activity change, negative = inhibition [2] 0.893% | activity, negative = inhibition [3] 0.617% | Potency [4] > 20.6 µM

CCC(=O)Nc1cc(-c2nn(C)c(=O)c3ccccc23)ccc1N1CCCCC1
inactive: activity change, negative = inhibition [1] -16.8% | activity change, negative = inhibition [2] -13.8% | activity, negative = inhibition [3] -6.35% | Potency [4] > 20.6 µM

Cc1cc(C)nc(NC2=NCC(=O)N2c2cccc(Cl)c2)n1
inactive: activity change, negative = inhibition [1] 3.62% | activity change, negative = inhibition [2] -0.714% | activity, negative = inhibition [3] 0.214% | Potency [4] > 20.6 µM

O=C(O)CCSc1ccc2ccccc2n1
inactive: activity change, negative = inhibition [1] 14.9% | activity change, negative = inhibition [2] 11.5% | activity, negative = inhibition [3] 0.928% | Potency [4] > 20.6 µM

Cc1ccc(-c2nn(C)c(=O)c3ccccc23)cc1CNC(=O)CSc1nc2ccccc2o1
inactive: activity change, negative = inhibition [1] -10.6% | activity change, negative = inhibition [2] -12.2% | activity, negative = inhibition [3] -16.9% | Potency [4] > 20.6 µM

CCOC(=O)C1Cc2c([nH]c3ccccc23)C(C)N1 (stereo not given)
inactive: activity change, negative = inhibition [1] -10.7% | activity change, negative = inhibition [2] 2.1% | activity, negative = inhibition [3] -9.52% | Potency [4] > 20.6 µM

CCOC(=O)CC(C#N)c1cn(C)c2ccccc12 (stereo not given)
inactive: activity change, negative = inhibition [1] 8.21% | activity change, negative = inhibition [2] -8.09% | activity, negative = inhibition [3] 3.49% | Potency [4] > 20.6 µM

Cc1nc2c(o1)CCc1ccccc1C2O (stereo not given)
inactive: activity change, negative = inhibition [1] 8.51% | activity change, negative = inhibition [2] 3.41% | activity, negative = inhibition [3] 5.73% | Potency [4] > 20.6 µM

COc1ccc(C(C)=O)cc1CSCCC(=O)O
inactive: activity change, negative = inhibition [1] 3.88% | activity change, negative = inhibition [2] 2.2% | activity, negative = inhibition [3] 15.2% | Potency [4] > 20.6 µM

NS(=O)(=O)c1ccc(-c2ccc(C=NC3CCS(=O)(=O)C3)o2)cc1 (stereo not given)
inactive: activity change, negative = inhibition [1] 19.2% | activity change, negative = inhibition [2] -3.68% | activity, negative = inhibition [3] -5.15% | Potency [4] > 20.6 µM

COc1nc(NS(=O)(=O)c2ccc(C)cc2)nc(C)c1Cl
inactive: activity change, negative = inhibition [1] 6.72% | activity change, negative = inhibition [2] -25.4% | activity, negative = inhibition [3] -5.69% | Potency [4] > 20.6 µM

COC(=O)c1sc(NC(=O)C(C)C)c(C(=O)OC)c1C
inactive: activity change, negative = inhibition [1] -5.18% | activity change, negative = inhibition [2] -9.07% | activity, negative = inhibition [3] 1.94% | Potency [4] > 20.6 µM

CC(C)CN1C(=O)c2ccc(C(=O)Nc3ccccn3)cc2C1=O
inactive: activity change, negative = inhibition [1] -5.2% | activity change, negative = inhibition [2] 27.9% | activity, negative = inhibition [3] 4.97% | Potency [4] > 20.6 µM

CC(C)(C)c1ccc(C(=O)C=[N+]=[N-])cc1
inactive: activity change, negative = inhibition [1] 0.479% | activity change, negative = inhibition [2] 1.56% | activity, negative = inhibition [3] 4.94% | Potency [4] > 20.6 µM

CCOc1ccc(-n2c(SCc3ccc(C#N)cc3)nnc2-c2cccnc2)cc1
inactive: activity change, negative = inhibition [1] -13.8% | activity change, negative = inhibition [2] 6.12% | activity, negative = inhibition [3] -13.6% | Potency [4] > 20.6 µM

CCOC(=O)c1cc(C)n(Cc2cccc(OC)c2OC)c1C
inactive: activity change, negative = inhibition [1] -16.9% | activity change, negative = inhibition [2] -21.6% | activity, negative = inhibition [3] -14.9% | Potency [4] > 20.6 µM

CCCOc1cccc(-c2nnc(N)s2)c1
inactive: activity change, negative = inhibition [1] -15.9% | activity change, negative = inhibition [2] -11.9% | activity, negative = inhibition [3] -2.76% | Potency [4] > 20.6 µM

CCCCOc1ccc(C)cc1CN(CCO)CCO
inactive: activity change, negative = inhibition [1] 27.9% | activity change, negative = inhibition [2] -9.6% | activity, negative = inhibition [3] 5.48% | Potency [4] > 20.6 µM

O=C(NCc1cccnc1)NC(C(F)(F)F)C(F)(F)F
inactive: activity change, negative = inhibition [1] 12.5% | activity change, negative = inhibition [2] 2.52% | activity, negative = inhibition [3] 8.58% | Potency [4] > 20.6 µM

COc1ccc(CN(C)CCc2ccccn2)c(OC)c1OC
inactive: activity change, negative = inhibition [1] -14.2% | activity change, negative = inhibition [2] -17.4% | activity, negative = inhibition [3] 11.1% | Potency [4] > 20.6 µM

Cc1c(NC(=O)C(CC(=O)O)NCc2ccco2)c(=O)n(-c2ccccc2)n1C (stereo not given)
inactive: activity change, negative = inhibition [1] -3.94% | activity change, negative = inhibition [2] 5.18% | activity, negative = inhibition [3] 1.34% | Potency [4] > 20.6 µM
